PubChem BioAssay (NCATS)
Inconclusive results are not listed. Where a call stands in place of a potency, no number is given. Calls of active or inactive are those of the source. Calls come from the whole dose curve; as a rule, active = well fitted inhibition curve with a large enough effect; inconclusive = small, poorly fitted or top-dose-only effect; inactive = no such curve, though single readings can be large or run the other way.

Assays:
[1] = test system: Zika virus NS2B-NS3 protease (unlinked complex); assay: Primary screen GU Rhodamine qHTS for Zika virus inhibitors: Unlinked NS2B-NS3 protease assay (AID 1347159); note: nearly all actives have a fitted effect of over 60% in size
Outline: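 A qHTS format was used, with compound concentrations ranging up to 114 microM. Each compound was preincubated with 25 nM NS2B-NS3 protease, and the substrate was then added at 1.5 microM. Curves were fitted with a 4-parameter Hill model.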

[2] = test system: Zika virus NS2B-NS3 protease (linked construct); assay: Primary screen NINDS Rhodamine qHTS for Zika virus inhibitors (AID 1347160); note: nearly all actives have a fitted effect of over 55% in size
Outline: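 Kinetic fluorescence (Ex 480 nm, Em 540 nm) over 15 min with 1.5 microM Rhodamine110 peptide and 25 nM linked protease.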

| SMILES | Potency [1] | Potency [2] |
| --- | --- | --- |
| C=CC1C(OC2OC(CO)C(O)C(O)C2O)OC=C(C(=O)OC)C1CC1CC(=O)CC(CCc2ccc(O)cc2)O1 (stereo not drawn) | inactive | inactive |
| O=C(O[C@H]1[C@@H]2C[C@@H]3OC[C@](O)([C@@H]1Cl)[C@H]2C(O[C@@H]1O[C@H](CO)[C@@H](O)[C@H](O)[C@H]1O)O3)c1ccc(O)c(O)c1 (stereo partly drawn) | inactive | inactive |
| COc1cc(C(=O)OC[C@@]2(O)CO[C@@H](O[C@H]3[C@H](Oc4ccc(C(=O)O)cc4OC)O[C@H](CO)[C@@H](O)[C@@H]3O)[C@@H]2O)ccc1O | inactive | inactive |
| CCN1CCN(Cc2ccc(NC(=O)c3ccc(C)c(/C=C/c4cnc5[nH]ccc5c4OC)c3)cc2C(F)(F)F)CC1 | inactive | inactive |
| CC(C)=CCC(O)/C(C)=C/CO[C@@H]1O[C@H](CO)[C@@H](O)[C@H](O)[C@H]1O (stereo partly drawn) | inactive | inactive |
| Cc1ccc(C(=O)N(CCCN)C(c2oc3cc(Cl)ccc3c(=O)c2Cc2ccccc2)C(C)C)cc1 (stereo not drawn) | inactive | inactive |
| CNC(=O)c1ccccc1Nc1nc(Nc2ccc3c(c2OC)CCC[C@@H](N2CCN(CCO)CC2)C3)ncc1Cl | inactive | inactive |
| CCC1C(=O)OC23C=C[C@@H]4C(C(=O)O)=CO[C@H](O[C@@H]12)[C@@H]43 (stereo partly drawn) | inactive | inactive |
| CC1(C)CC[C@]2(C(=O)O[C@@H]3O[C@H](CO)[C@@H](O)[C@H](O)[C@H]3O)CC[C@]3(C)C(=CCC4[C@@]5(C)CC[C@H](O[C@@H]6O[C@H](C(=O)O)[C@@H](O)[C@H](O[C@@H]7O[C@H](CO)[C@H](O)[C@H](O)[C@H]7O)[C@H]6O)C(C)(C)C5CC[C@]43C)C2C1 (stereo partly drawn) | inactive | inactive |
